# What was measured:
# Format in all cases: functional
# [1] = biological target: Solute carrier family 2, facilitated glucose transporter member 1 (Homo sapiens) (UniProt P11166); test: ST_JUDE_LEISH: Cytotoxicity at 2uM final concentration against transgenic Leishmania Mexicana promastigotes LmGLUT1 that are glucose transport deficient and complemented with the human glucose transporter GLUT1. Activity is measured by DNA content using SYBR green in vitro
# [2] = biological target: Hexose transporter 1 (Plasmodium falciparum) (UniProt O97467); test: ST_JUDE_LEISH: Cytotoxicity at 2uM final concentration against transgenic Leishmania Mexicana promastigotes LmPfHT that are glucose transport deficient and complemented with the Plasmodium falciparum hexose transporter. Activity is measured by DNA content using SYBR green in vitro
# [3] = biological target: Glucose transporter (Leishmania mexicana) (UniProt O61059); test: ST_JUDE_LEISH: Cytotoxicity at 2uM final concentration against transgenic Leishmania Mexicana promastigotes LmGT2 that are glucose transport deficient and complemented with the L. Mexicana glucose transporter 2. Activity is measured by DNA content using SYBR green in vitro
# Chain of Solute carrier family 2, facilitated glucose transporter member 1 (Homo sapiens) (P11166 whole entry): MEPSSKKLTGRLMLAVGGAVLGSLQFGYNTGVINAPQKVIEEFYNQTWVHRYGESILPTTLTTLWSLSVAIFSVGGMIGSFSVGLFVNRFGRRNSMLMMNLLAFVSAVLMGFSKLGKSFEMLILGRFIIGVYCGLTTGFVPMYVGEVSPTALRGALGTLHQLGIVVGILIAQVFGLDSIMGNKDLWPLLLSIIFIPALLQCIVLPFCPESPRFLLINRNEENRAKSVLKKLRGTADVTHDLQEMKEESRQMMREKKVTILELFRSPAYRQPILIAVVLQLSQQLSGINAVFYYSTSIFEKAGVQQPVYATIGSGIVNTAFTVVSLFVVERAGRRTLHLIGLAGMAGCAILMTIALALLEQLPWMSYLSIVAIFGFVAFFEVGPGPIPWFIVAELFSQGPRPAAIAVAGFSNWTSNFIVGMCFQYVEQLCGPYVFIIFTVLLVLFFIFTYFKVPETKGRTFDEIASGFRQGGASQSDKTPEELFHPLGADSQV
smiles,measurement,setting,value
CC1CCCN(Cc2c(O)ccc3c(O)c(-c4nc5ccccc5s4)c(=N)oc23)C1 (stereo not given),inhibition,[1],3.47%
same,inhibition,[2],8.25%
same,inhibition,[3],0.96%
O=S(=O)(Nc1ccc(CCN2CCCCC2CCN2CCCC2)cc1)c1cccc2cccnc12 (stereo not given),inhibition,[1],1.48%
same,inhibition,[2],1.12%
same,inhibition,[3],2.15%
COc1ccccc1CCNc1nc(C)cc(N[C@@H](Cc2ccccc2)C(=O)NCCOc2ccccc2)n1,inhibition,[1],1.72%
same,inhibition,[2],1.1%
same,inhibition,[3],-2.09%
N#Cc1cccc(NC(=O)Nc2ccc3c(c2)CCN(C2CCC2)CC3)c1,inhibition,[1],5.45%
same,inhibition,[2],4.43%
same,inhibition,[3],4.94%
Nc1n[nH]c(-c2ccccc2Nc2ccnc3cc(-c4nccs4)ccc23)n1,inhibition,[1],1.03%
same,inhibition,[2],0.07%
same,inhibition,[3],-0.15%
COc1ccc(NS(=O)(=O)c2ccc(C(=O)Nc3ccc(OC(F)(F)F)cc3)cc2)cc1N1CCN(CC2CC2)CC1,inhibition,[1],6.41%
same,inhibition,[2],5.3%
same,inhibition,[3],4.14%
Cc1ccc(NC(=S)N2CCCN(CCCCCNC(=O)/C=C/c3ccc(Cl)c(Cl)c3)CC2)cc1Cl,inhibition,[1],-0.25%
same,inhibition,[2],-1.02%
same,inhibition,[3],0.36%
CCOC(=O)c1c(CCc2ccc(C(F)(F)F)cc2)nc2c(c1-c1ccc(C(=O)N[C@@H](C)c3ccncc3)cc1)C(=O)N1CCC[C@@H]21,inhibition,[1],2.81%
same,inhibition,[2],1.31%
same,inhibition,[3],0.48%
N#Cc1ccc(CN2CCCN(c3ccc(NC(=O)c4ccc(F)cc4)cc3)CC2)cc1,inhibition,[1],2.88%
same,inhibition,[2],3.32%
same,inhibition,[3],0.81%
COc1nc2c(N3CCN(CCNCc4ccc5c(n4)NC(=O)CO5)CC3)ccnc2cc1F,inhibition,[1],4.21%
same,inhibition,[2],2.44%
same,inhibition,[3],0.39%

# — ChEMBL document CHEMBL3433997, “St. Jude Leishmania screening dataset” (2016)
